From PubChem BioAssay AID2326 (National Center for Advancing Translational Sciences (NCATS), 2010)
About 1,100 (0.41%) of roughly 270,000 compounds were called active. Another 3% or so got no clear call; they are omitted. The call rests on the fitted dose curve. The list comes from a sample in which actives are over-represented; it also holds similar structures and randomly drawn compounds. Where a call stands in place of a potency, no number is given.

Test: qHTS Assay for Inhibitors of Influenza NS1 Protein Function; further: actives are rising curves; nearly all actives have a fitted effect of over 50% in size
Details: series mostly up to 46.1 µM
Text: NIH Chemical Genomics Center [NCGC]
NIH Molecular Libraries Probe Centers Network [MLPCN]
Assay Submitter (PI): Daniel Engel
Influenza is a world-wide public health problem and emerging forms of the virus have the potential to cause a pandemic of equal or greater magnitude to the outbreaks recorded in 1918, 1957 or 1968. Vaccine development is proceeding and there also exist two classes of anti-influenza compounds. However these therapeutic modalities are neither fully effective nor widely enough available to fulfill global needs. In addition their potential usefulness against newly emergent strains is not known. Efforts are needed to develop novel agents against influenza virus, including broad-spectrum agents. Identification of small molecules that inhibit NS1 function either directly or by interfering with specific cellular pathways may be a key to increasing our defense against the virus.
We have miniaturized and optimized a cell based assay in which NS1 from influenza A is expressed in the budding yeast S. cerevisiae. NS1 is a multi-functional protein that counters the host innate immune response and facilitates viral versus cellular gene expression. Expression of NS1 causes a pronounced slow growth phenotype in yeast due to its intrinsic molecular activities. Small molecules that suppress the slow growth phenotype can be identified by a straightforward growth recovery assay using optical density (OD) as the measurement. The same yeast strain not expressing NS1 was used as positive control in the yeast growth recovery assay.
The yeast S. cerevisiae control and NS1 expressing cells were kindly supplied by laboratory of Dr. Daniel Engel, University of Virginia. Yeast starter cultures were stored in single use aliquots at -80C.
1. Yeast culture medium per liter: 1.2 g Yeast Nitrogen Base (w/out amino acids and Ammonium Sulphate), 5.0g Ammonium Sulphate, 0.77g -URA DO (drop-out) Supplement, adjust pH to 6.0. Adjust to 2% glucose prior to inoculating with yeast.
2. Yeast assay medium: 1.2 g Yeast Nitrogen Base (w/out amino acids and Ammonium Sulphate), 5.0g Ammonium Sulphate, 0.77g -URA DO (drop-out) Supplement, adjust pH to 6.0. Adjust to 2% D-galactose prior to inoculating with yeast.
1. Inoculate 100 mls of yeast culture medium with 1 ml of frozen yeast aliquote. Incubate overnight at 30C, 250RPM.
2. Harvest overnight culture at 4000 RPM and wash pellet with 15 mls H2O 3x.
3. Re-suspend washed pellet in 10 mls of yeast assay medium.
4. Prepare a 1:100 dilution of re-suspended culture in yeast assay medium.
5. Dispense 3.5 ul per well of reagents in step 4 in columns 2-48 in a black clear bottom 1536 well plate.
6. Dispense 3.5 ul per well of yeast assay medium in column 1 only.
7. Transfer 23 nl of compound per well.
8. Dispense 3.5 ul per well of yeast assay medium in columns 1-48.
9. Read plate using Viewlux protocol for optical density 600 (OD600) using excitation filter 600nm.
Potency means the concentration at half of the fitted maximal effect.

Row | SMILES | Potency
1 | COc1ccc(CNS(=O)(=O)c2ccc(NC(=O)N3CCCCC3)cc2)cc1 | inactive
2 | COc1cccc(-c2nc(CS(=O)CC(=O)NCc3ccc(F)cc3)c(C)o2)c1 (centres undefined) | inactive
3 | O=C(N/N=C\c1cc2c(cc1Cl)OCO2)c1ccc(Br)s1 | inactive
4 | Cc1c(C)n(Cc2ccc(Cl)cc2)c2ccc(C(=O)NCCCN3CCOCC3)cc12 | inactive
5 | O=C(CSC1=Nc2ccccc2C2=NC(CC(=O)NCc3ccco3)C(=O)N12)NCc1ccco1 (centres undefined) | 7.94 µM (active)
6 | Cc1ccc(C(=O)Nc2nnc(C3=COCCO3)o2)cc1C | inactive
7 | O=C(/C=C/c1ccco1)NC(=S)Nc1ccccc1Br | inactive
8 | Clc1ccccc1CSc1nnc(-c2ccco2)c(-c2ccco2)n1 | inactive
9 | Cc1ccc(S(=O)(=O)Nc2ccccc2CNc2c(C)n(C)n(-c3ccccc3)c2=O)cc1 | inactive
10 | O=[N+]([O-])c1ccc(O)c(/C=N/Nc2ccccc2[N+](=O)[O-])c1 | inactive
11 | O=C1c2cccc(OCC(=O)N3N=C(c4cccs4)CC3c3ccc(F)cc3)c2CCN1Cc1ccccc1 (centres undefined) | 5.01 µM (active)
12 | CSc1nnc(NC(=O)c2nc(S(=O)(=O)Cc3ccc(C)cc3)ncc2Cl)s1 | inactive
13 | Cc1cc2cc(CNC(=O)c3ccc(S(=O)(=O)N4CCOCC4)cc3)ccc2[nH]1 | inactive
14 | C/C=C/C(=O)Nc1nnc(C(C)C)s1 | inactive
15 | CCC(NC(=O)c1cc(COc2ccc(F)c(F)c2)on1)c1ccncc1 (centres undefined) | inactive
16 | Cc1cc(C)c(S(=O)(=O)Nc2c(C)n(C)n(-c3ccccc3)c2=O)cc1[N+](=O)[O-] | inactive
17 | COC(=O)[C@H](C)[C@H]1C[C@]1(C)[C@H](NC(=O)OCc1ccccc1)c1ccccc1 | inactive
18 | CC(C)OCC(O)CN1CCN(C(c2ccccc2)c2ccccc2)CC1 (centres undefined) | inactive
19 | COC(=O)c1c(NC(=O)CCCC(=O)O)sc2c1CCCCC2 | inactive
20 | CCS(=O)(=O)Nc1ccc(C(=O)NCCSc2ccccc2)cc1 | inactive
21 | COc1ccc(C(=O)/C=C/c2cccnc2)c(OC)c1 | inactive
22 | CC(C)OC(=O)c1c(NC(=O)c2ccco2)sc2c1CCCC2 | inactive
23 | COc1ccccc1NC(=O)CN1CCN(S(=O)(=O)c2ccc(Br)cc2)CC1 | inactive
24 | O=c1cc(O)nc(SCc2ccccc2Cl)[nH]1 | 5.01 µM (active)
25 | Cn1c(Cc2cccs2)nnc1SCC(=O)Nc1ccccc1 | inactive
26 | CCc1ccc(-c2nc(SCC(=O)NC3CCCC3)n[nH]2)cc1 | inactive
27 | Clc1c(OCCCn2ccnc2)ccc2ccccc12 | inactive
28 | O=S(=O)(c1ccc(OCC(O)CN2CCN(c3ccccc3Cl)CC2)cc1)N1CCOCC1 (centres undefined) | 1.26 µM (active)
29 | CC(C(=O)O)N1C(=O)c2cccc3cccc1c23 (centres undefined) | 14.1 µM (active)
